# A selection: hits, their analogues and other compounds. The true share with any hit is near 19%.
# HT1080-NT tox: kills 2HG-producing HT-1080-NT fibrosarcoma cells; HT-1080-NT fibrosarcoma viability, CellTiter-Glo ATP luminescence, 48 h; Potency, µM (series often up to 46.1 µM), for the others: at the highest dose activity, negative = less viability, actives largely listed as cytotoxic; 1.6% of 360,000 active; AID 686970;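 further: NT is the 2HG producing partner of a matched IDH1 knockdown line; potency means the concentration at half of the fitted maximal effect; 0% = DMSO-treated cells and -100% = media-only wells without cells; nearly all actives have a fitted effect of over 55% in size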
#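 HT-1080-NT fibrosarcoma cells (2HG-overproducing), 750 cells/well in RPMI with 5% FBS, dosed after 2 h and incubated 48 h at 37C. CellTiter-Glo luminescence normalized to DMSO and no-cell wells; concentration-response curves fitted and classed.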
# HT1080 IDH1KD tx: HT-1080 IDH1 knockdown cell toxicity (counter line) | HT-1080 IDH1 knockdown viability, ATP luminescence, 48 h | Potency, µM (doses to about 46.1 µM), without a hit: top-dose activity, negative = toxicity, most hits filed as cytotoxic | 2% of 360,000 active | AID 686971;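 further: potency means the concentration at half of the fitted maximal effect; 0% = DMSO wells and -100% = cell-free medium wells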
#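 Cytotoxicity counter-line: IDH1KD HT-1080, 48 h, CellTiter-Glo. Curves classed by r2, magnitude and activity.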
# TDP1 cell CPT: DT40-hTDP1 cell growth loss with CPT; chicken DT40 Tdp1-/-;hTDP1 cells + 20 nM CPT, ATP luminescence, 48 h; Potency, µM (top dose mostly 46.2 µM), for the others: top-dose activity change, negative = growth inhibition, actives largely listed as inhibitors; 12% of 420,000 active; AID 686979; further: potency means the concentration at half of the fitted maximal effect; nearly all actives have a fitted effect of over 55% in size
#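 Cell growth measured by CellTiter-Glo luminescence after a minimum 48 h, 37 C compound exposure with 20 nM CPT in Tdp1-knockout DT40 cells stably expressing hTDP1, seeded 400/well; qHTS titration format.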
# IL1B secr inh: inhibitors of inflammasome signaling (IL-1 beta secretion); activity change, % at 57.5 µM; THP-1 LPS/ATP IL-1B secretion, AlphaLISA, 16 h; hits give low values; 4.7% of 360,000 active; in the data active means activity change below about -50%; inconclusive means mostly about -30% to -49%
#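 THP-1 cells pretreated 1 hr with compounds (up to 57.5 uM final), then stimulated with LPS (250 ng/mL final) plus ATP (1.25 mM final); secreted IL-1B measured by AlphaLISA after 16 hr, decreased signal indicating inhibition.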
# DT40 TDP1 no CPT: qHTS for Inhibitors of human tyrosyl-DNA phosphodiesterase 1 (TDP1): qHTS in cells in absence of CPT | Potency, µM (doses to about 46.2 µM), for the others: at the highest dose activity change, negative = growth inhibition, usual class: inhibitors | AID 686978, 2013 | DT40 Tdp1-/- hTDP1 cells, no CPT, ATP luminescence, 48 h | 15% of 420,000 active; further: potency means the concentration at half of the fitted maximal effect; nearly all actives have a fitted effect of over 55% in size
#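 Compound effects on proliferation are scored in DT40 Tdp1-/-;hTDP1 cells in the absence of CPT. ATP levels (CellTiter-Glo luminescence) are recorded after a ≥48 hr, 37 °C incubation.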
# An asterisk follows results filed as active; ? = inconclusive; · = no result given. Unless noted, the call rests on the fitted dose curve; in most records, active means well fitted curve in the direction sought with a large enough effect; inconclusive means small, poorly fitted or top-dose-only effect, or another doubt; inactive means no such curve, though single readings can be large; an effect the other way counts as inactive or inconclusive. Unless noted, on the % scale 0 is the no-effect control and ±100 the full control effect.
SMILES,HT1080-NT tox,HT1080 IDH1KD tx,TDP1 cell CPT,IL1B secr inh,DT40 TDP1 no CPT
COC(=O)c1cn(C(=O)c2ccc(C)cc2C)c2ccccc12,?,6.5µM*,?,16,?
Nc1ccc(S(=O)(=O)NNC(=O)C(=O)NNc2ccccc2)cc1,10µM*,?,-25%,-12,-11%
Cc1cccc(-c2cc3nc(-c4ccccc4)cc(=O)n3[nH]2)c1,?,?,23µM*,1,23µM*
O=C(NCc1ccncc1)c1cc(-c2ccc(Cl)cc2)oc1C(F)(F)F,-12%,-23%,?,?,18µM*
CN(C)c1ccc(/C=C/c2ccnc3ccccc23)cc1Br,·,·,8.9µM*,·,7.1µM*
CC(C)(C)NS(=O)(=O)c1ccc(NC(=O)C2CCCCC2)cc1,-10%,-17%,?,-14,?
COCCNc1nc(-c2cc(-c3ccc(Cl)cc3)on2)cc(C(C)C)n1,11%,13%,-21%,-21,?
Cc1cc(=O)[nH]c(SCC(=O)N2CCN(c3ccccc3)CC2)n1,·,·,-13%,·,-16%
CCOc1ccc(-n2cnc3sc4c(c3c2=O)CCCC4)cc1,4%,-2%,?,-63*,?
COCC(=O)N1CCC2(CC1)CN(c1ccncc1)C2,·,·,5%,·,4%
C=CCn1c(SC(F)F)nc2scc(-c3ccco3)c2c1=O,-7%,?,9%,?,5%
CC(C)[C@H](NC(=O)c1ccccc1F)C(=O)OCC(=O)Nc1sccc1C(N)=O,4%,6%,?,29,12µM*
CCN(CC)C(=O)Cn1c(=O)n(CCC(=O)Nc2ccc(F)cc2)c(=O)c2sccc21,9%,16%,-11%,9,4%
CCn1cc(C(=O)OCC(=O)Nc2c(C)cccc2C)c(=O)c2ccc(C)nc21,-18%,-16%,16µM*,0,23µM*
CCOc1ccc(CN2CCc3nc(N4CCN(c5ccccc5OC)CC4)ncc3C2)cc1OC,·,·,9.2µM*,·,10µM*
CC1(C)C[C@H](O)[C@]2(CO)CC[C@]3(C)C(=CCC4[C@@]5(C)CC[C@H](O)C(C)(C)C5CC[C@]43C)[C@@H]2C1 (some centres undefined),5%,1%,?,18,?
